{
  "source": "PubChem BioAssay AID1259349",
  "about": "(Broad Institute, 2017)",
  "note": "Where “and” joins values, the source holds several entries; their conditions need not be identical. Identical values can stand only once. Hit rate of the full screen: of about 17,000 compounds, about 1,100 (6.5%) were called active.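 Rule for the calls: active = z-score of -3 or lower, meaning strong loss of probe binding signal; inactive = the rest.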 Shown is part of a subset that was picked to be rich in actives. Where a structure was tested more than once in an assay, its records may differ in their call.",
  "data": [
    {"target": "Insulin-degrading enzyme (Homo sapiens) (UniProt P14735)", "sequence (P14735 42-1019 limits assumed)": "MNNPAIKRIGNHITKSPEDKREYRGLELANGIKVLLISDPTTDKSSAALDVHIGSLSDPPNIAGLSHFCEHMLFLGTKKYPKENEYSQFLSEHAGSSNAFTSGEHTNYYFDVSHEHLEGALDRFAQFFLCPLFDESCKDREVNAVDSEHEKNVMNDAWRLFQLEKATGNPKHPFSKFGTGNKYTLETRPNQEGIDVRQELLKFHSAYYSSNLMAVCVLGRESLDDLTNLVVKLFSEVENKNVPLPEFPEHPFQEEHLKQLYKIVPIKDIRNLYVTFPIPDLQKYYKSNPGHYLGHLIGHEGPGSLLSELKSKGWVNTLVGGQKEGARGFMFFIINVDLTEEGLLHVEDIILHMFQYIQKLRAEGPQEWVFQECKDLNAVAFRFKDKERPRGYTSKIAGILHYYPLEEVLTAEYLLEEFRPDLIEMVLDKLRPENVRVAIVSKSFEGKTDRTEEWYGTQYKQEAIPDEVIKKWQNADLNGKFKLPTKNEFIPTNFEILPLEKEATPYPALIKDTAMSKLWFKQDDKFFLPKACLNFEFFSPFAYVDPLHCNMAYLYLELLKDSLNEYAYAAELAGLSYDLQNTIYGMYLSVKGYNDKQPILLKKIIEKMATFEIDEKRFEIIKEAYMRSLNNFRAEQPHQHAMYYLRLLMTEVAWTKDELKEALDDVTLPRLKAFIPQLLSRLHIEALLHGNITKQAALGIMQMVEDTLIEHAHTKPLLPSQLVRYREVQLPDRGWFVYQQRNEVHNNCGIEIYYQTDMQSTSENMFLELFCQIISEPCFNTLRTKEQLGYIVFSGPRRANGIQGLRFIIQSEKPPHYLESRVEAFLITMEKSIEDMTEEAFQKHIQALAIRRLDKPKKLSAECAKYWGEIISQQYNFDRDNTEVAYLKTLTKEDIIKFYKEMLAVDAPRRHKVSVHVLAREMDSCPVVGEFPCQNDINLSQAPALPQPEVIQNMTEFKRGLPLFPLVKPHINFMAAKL", "assay": "exo-site inhibitors of human IDE, primary screen, biochemical, fluorescence anisotropy, probe displacement (AID 1259349);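 note: His-tagged human IDE residues 42-1019 made in E. coli with 30 nM FL-6b probe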", "settings": "purified IDE, FL-6b probe fluorescence polarization; at 20 µM; stronger effect = lower value", "values": [
      {"smiles": "O=C(C1CCCC1)N1CC(=O)N2[C@H](CO)[C@H](c3ccc(Br)cc3)[C@H]2C1", "z-score": "3.78 (inactive)"},
      {"smiles": "CN(C)C(=O)c1cccc(-c2ccc([C@H]3[C@H](CO)N4C(=O)CN(C(=O)C5CCCCC5)C[C@@H]34)cc2)c1", "z-score": "1.54 (inactive)"},
      {"smiles": "O=C(Cc1ccccn1)N1CC(=O)N2[C@H](C1)[C@@H](c1ccc(-c3ccccc3)cc1)[C@@H]2CO", "z-score": "-6.31 (active)"},
      {"smiles": "CCCNC(=O)N1[C@H](CNC(=O)c2cccc(F)c2)[C@H](c2ccccc2)[C@@H]1CO", "z-score": "1.46 (inactive)"},
      {"smiles": "COc1ccc2c3c([nH]c2c1)[C@@H](CO)N(C(=O)C1CC1)CC31CCN(C(=O)c2ccncc2)CC1", "z-score": "1.3 (inactive)"},
      {"smiles": "COc1cccc(NC(=O)N2[C@@H]3CNC[C@H]2C3c2ccc(-c3ccncc3)cc2)c1", "note": "(some centres not stated)", "z-score": "0.421 (inactive) and 0.471 (inactive)"},
      {"smiles": "OC[C@H]1[C@H](c2ccc(-c3ccccc3F)cc2)[C@H]2CN(Cc3cncnc3)CCCCN21", "z-score": "-3.23 (active)"},
      {"smiles": "COCC#Cc1ccc([C@@H]2[C@@H](CO)N3CCCCN(C(=O)COC)C[C@@H]23)cc1", "z-score": "1.49 (inactive)"},
      {"smiles": "COc1ccc(C#Cc2ccc([C@@H]3[C@@H](CO)N4CCCCN(C(=O)c5ccncc5)C[C@@H]34)cc2)cc1", "z-score": "-0.38 (inactive)"},
      {"smiles": "CCCC#Cc1ccc([C@H]2[C@@H](CO)N3CCCCN(S(=O)(=O)CC)C[C@H]23)cc1", "z-score": "3.29 (inactive)"},
      {"smiles": "N#C[C@@H]1[C@@H](c2ccc(-c3ccccc3F)cc2)[C@@H](CO)N1C(=O)C1CC1", "z-score": "-5.9 (active)"},
      {"smiles": "CCS(=O)(=O)NCC[C@H]1CC[C@@H](NC(=O)Nc2cc(Cl)cc(Cl)c2)[C@@H](CO)O1", "z-score": "2.83 (inactive)"},
      {"smiles": "CC(C)C#Cc1ccc([C@@H]2[C@@H](C#N)N(C(=O)C3CC3)[C@@H]2CO)cc1", "z-score": "1.34 (inactive)"},
      {"smiles": "O=C(C1CCCCC1)N1CC(=O)N2[C@H](CO)[C@@H](c3ccc(C#Cc4cccc(F)c4)cc3)[C@@H]2C1", "z-score": "1.96 (inactive)"},
      {"smiles": "Cn1cnc(S(=O)(=O)N2C[C@@H]3N[C@H](C2)C3c2ccc(-c3ccccc3F)cc2)c1", "note": "(some centres not stated)", "z-score": "0.547 (inactive) and 0.421 (inactive)"},
      {"smiles": "O=C(c1cnccn1)N1CC(=O)N2[C@H](C1)[C@@H](c1ccc(C#CC3CCCCC3)cc1)[C@@H]2CO", "z-score": "4.43 (inactive)"},
      {"smiles": "N#Cc1cccc(-c2ccc(C3[C@@H]4CNC[C@H]3N4)cc2)c1", "note": "(some centres not stated)", "z-score": "-0.64 (inactive)"},
      {"smiles": "CS(=O)(=O)N1CCCCN2[C@@H](CO)[C@@H](c3ccc(Br)cc3)[C@@H]2C1", "z-score": "-1.86 (inactive)"},
      {"smiles": "N#C[C@@H]1[C@H](c2ccccc2-c2ccccc2F)[C@@H](CO)N1C(=O)C1CCOCC1", "z-score": "3.52 (inactive)"},
      {"smiles": "N#C[C@@H]1N[C@H](CO)[C@@H]1c1ccc(/C=C/c2ccccc2)cc1", "z-score": "0.0442 (inactive)"},
      {"smiles": "CCc1sc(N2[C@@H](C#N)[C@@H](c3ccccc3-c3ccccc3)[C@@H]2CO)nc1C", "z-score": "1.04 (inactive)"},
      {"smiles": "CCCC#Cc1ccc([C@H]2[C@H](CO)N3CCCCN(C(=O)c4ccc5c(c4)OCO5)C[C@@H]23)cc1", "z-score": "1.25 (inactive)"},
      {"smiles": "CCN(C[C@H]1[C@H](c2ccc(-c3ccccc3)cc2)[C@H](CO)N1CC1CC1)C(C)=O", "z-score": "2.55 (inactive)"},
      {"smiles": "C[C@@H](O)C#Cc1ccc([C@H]2[C@H](CO)N3CCCCN(C(=O)c4ccc5c(c4)OCO5)C[C@@H]23)cc1", "z-score": "-0.442 (inactive)"},
      {"smiles": "O=C(c1ccc(F)cc1)N1CC(=O)N2[C@H](CO)[C@H](c3ccc(-c4ccccc4F)cc3)[C@@H]2C1", "z-score": "0.797 (inactive)"},
      {"smiles": "COc1ccc(C#Cc2ccc([C@H]3[C@@H](CO)N4CCCCN(C(=O)Nc5ccccc5)C[C@H]34)cc2)cc1", "z-score": "4.38 (inactive)"},
      {"smiles": "Cc1ccc(-c2ccc(C3[C@H]4CNC[C@@H]3N4S(=O)(=O)c3ccccc3C)cc2)cc1", "note": "(some centres not stated)", "z-score": "1.05 (inactive) and 2.8 (inactive)"},
      {"smiles": "O=C(CN1CCOCC1)N1CC(=O)N2[C@H](C1)[C@H](c1ccc(/C=C/c3ccccc3)cc1)[C@@H]2CO", "z-score": "-5.55 (active)"},
      {"smiles": "CN(C)C(=O)c1cccc(-c2ccc([C@H]3[C@H](CO)N4C(=O)CN(C(=O)Cc5ccccc5)C[C@@H]34)cc2)c1", "z-score": "3.83 (inactive)"},
      {"smiles": "O=C(c1ccncc1)N1CCCCN2[C@H](CO)[C@@H](c3ccc(C#Cc4ccccn4)cc3)[C@H]2C1", "z-score": "-2.35 (inactive)"},
      {"smiles": "COCC(=O)N1CCCCN2[C@H](CO)[C@@H](c3ccc(-c4ccc(OC)cc4)cc3)[C@@H]2C1", "z-score": "-2.67 (inactive)"},
      {"smiles": "OC[C@@H]1[C@H](c2ccc(C3=CCCC3)cc2)[C@H]2CN(Cc3ccncc3)CCCCN12", "z-score": "1.19 (inactive)"},
      {"smiles": "CCCC#Cc1ccc([C@H]2[C@H]3CN(Cc4cncnc4)CCCCN3[C@H]2CO)cc1", "z-score": "1.82 (inactive)"},
      {"smiles": "C[C@H](NC(=O)C[C@@H]1C[C@@H]2c3cc(NS(=O)(=O)c4ccc(F)cc4)ccc3O[C@@H]2[C@@H](CO)O1)c1ccccc1", "z-score": "-0.633 (inactive)"},
      {"smiles": "COc1ccc2c3c([nH]c2c1)[C@H](CO)N(Cc1ccc(F)cc1)CC31CCN(Cc2ccccn2)CC1", "z-score": "-1.44 (inactive)"},
      {"smiles": "OC[C@H]1[C@H](c2ccc(-c3cccc(F)c3)cc2)[C@@H]2CN(Cc3cncnc3)CCCCN12", "z-score": "0.665 (inactive)"},
      {"smiles": "COc1ccccc1C#Cc1ccc([C@H]2[C@H](CO)N3CCCCN(C(=O)C4CCC4)C[C@@H]23)cc1", "z-score": "-12.3 (active)"},
      {"smiles": "COCC#Cc1ccc([C@@H]2[C@@H](CO)N3C(=O)CN(C(=O)C4CCOCC4)C[C@@H]23)cc1", "z-score": "0.89 (inactive)"},
      {"smiles": "Cc1ccccc1-c1ccc(C2[C@@H]3CN(C(=O)C4CCCCC4)C[C@H]2N3)cc1", "note": "(some centres not stated)", "z-score": "1.9 (inactive) and -13.9 (active)"},
      {"smiles": "COc1cccc(C(=O)Nc2ccc3c(c2)C(=O)N(C)[C@H]2CC[C@H](CC(=O)N[C@@H](C)c4ccccc4)O[C@H]2CO3)c1", "z-score": "-1.12 (inactive)"},
      {"smiles": "N#C[C@@H]1[C@@H](c2ccccc2)[C@@H](CO)N1C(=O)Cc1ccccc1", "z-score": "0.975 (inactive)"},
      {"smiles": "O=S(=O)(c1ccccc1)N1CCCCN2[C@H](C1)[C@H](c1ccc(-c3ccccc3)cc1)[C@@H]2CO", "z-score": "2.36 (inactive)"}
    ]}
  ]
}
